{"source": "PubChem BioAssay (NCI)", "note": "Compounds without any hit were thinned out: in the full panel of roughly 79,000, 15% have a hit. A number with no mark means an inactive call. The source made the active and inactive calls. Cut-off read from the data, not from the text of the source: active = growth inhibition above about 70%; inactive = the rest."}
{"test": "NCI Yeast Anticancer Drug Screen. Data for the bub3 strain (AID 167)", "settings": "S. cerevisiae bub3 mutant strain, at 50.0 µM, stronger effect = higher value", "procedure,_shortened": "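Screening used yeast with an engineered genetic alteration affecting cell cycle control. Compound-exposed cultures were compared with vehicle cultures, and reduced growth was taken as inhibition.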"}
{"smiles": "O=C(O)C(c1ccccc1)C(O)C1CCCCC1", "note": "(stereo not given)", "growth inhibition": "-8.1%"}
{"smiles": "CC(C)C1NC(C(=O)O)C(C)(C)S1", "note": "(stereo not given)", "growth inhibition": "0.35%"}
{"smiles": "CCOC(=O)C(=O)Cc1ccccc1[N+](=O)[O-]", "growth inhibition": "-3.8%"}
{"smiles": "CC(O)CCNC(=O)c1ccccc1", "note": "(stereo not given)", "growth inhibition": "-13.3%"}
{"smiles": "O=c1nc(Oc2ccccc2)nc2ccc(Cl)nn12", "growth inhibition": "40.9%"}
{"smiles": "CS(=O)(=O)Nc1cccc(C(=O)NN)c1", "growth inhibition": "-11.7%"}
{"smiles": "C[C@]12CCC(=O)C(O)=C1CCC2=O", "growth inhibition": "3.8%"}
{"smiles": "CC1=Nc2ccccc2S/C1=C(/C)NN", "growth inhibition": "1.8%"}
{"smiles": "CC(C)(C)NC(=O)NCC1CCCC1NC(=O)NC(C)(C)C", "note": "(stereo not given)", "growth inhibition": "7.35%"}
{"smiles": "O=c1c2ccccc2c(=O)n2n1C1CCC2C1", "growth inhibition": "1.85%"}
{"smiles": "O=C(Nc1cc(Cl)ccc1Cl)c1ccc(Cl)cc1", "growth inhibition": "-9.7%"}
{"smiles": "CCOC(=O)Nc1ccn(C2OC(COC(C)=O)C(OC(C)=O)C2OC(C)=O)c(=O)n1", "note": "(stereo not given)", "growth inhibition": "-1.9%"}
{"smiles": "CC(C)NCC1CCCO1", "note": "(stereo not given)", "growth inhibition": "-5.7%"}
{"smiles": "CSc1nc(Br)nc2c1ncn2C1CC(Oc2ccc(C)cc2)C(COc2ccc(C)cc2)O1", "note": "(stereo not given)", "growth inhibition": "17.1%"}
{"smiles": "CCC1CCCCCC1=O", "note": "(stereo not given)", "growth inhibition": "-30.4%"}
{"smiles": "CS(=O)(=O)CC(O)(c1ccc(Cl)cc1)c1ccccn1", "note": "(stereo not given)", "growth inhibition": "-0.8%"}
{"smiles": "Cc1cc(=O)n(-c2ccc(-c3ccc(-n4c(C)c(C(=O)O)c(C)cc4=O)cc3)cc2)c(C)c1C(=O)O", "growth inhibition": "-2.4%"}
{"smiles": "COc1ccc(C(C)=O)cc1CO/N=C1\\CSCc2ccccc21", "growth inhibition": "48.2%"}
{"smiles": "O=C(CC/[N+]([O-])=C/c1ccccc1)OCc1ccccc1", "growth inhibition": "21.8%"}
{"smiles": "O=C1OC(c2ccc([N+](=O)[O-])cc2)=N/C1=C\\c1ccc(Cl)c(Cl)c1", "growth inhibition": "25.2%"}
{"smiles": "CCOC(=O)C(C)(Cc1ccco1)C(=O)OCC", "growth inhibition": "14.4%"}
{"smiles": "CC(=O)c1cccc(NC(=O)Oc2ccc(Cl)cc2Cl)c1", "growth inhibition": "11.3%"}
{"smiles": "CCOC(=O)c1[nH]n(-c2ccccc2)c(=O)c1/C=N/C(=S)Nc1ccccc1", "growth inhibition": "-21.3%"}
{"smiles": "CCOC(=O)NN(C(=O)OCC)C(C)(C)C(C)=O", "growth inhibition": "17.8%"}
{"smiles": "CCOC(=O)C(=CC(C)(C)C)C(=O)OCC", "growth inhibition": "21.1%"}
{"smiles": "Cc1ccc(NC(=S)SCc2ccc([N+](=O)[O-])cc2)cc1C", "growth inhibition": "12.9%"}
{"smiles": "O=C(Cc1ccccc1)Nc1ccccc1", "growth inhibition": "-7.55%"}
{"smiles": "COC(=O)Nc1c2c(nc3ccccc13)-c1ccccc1C(C)(C)C2OC", "note": "(stereo not given)", "growth inhibition": "84% (active)"}
{"smiles": "N=c1c2ccccc2nc2oc3ccccc3n12", "growth inhibition": "24.9%"}
{"smiles": "CCCCCOS(C)(=O)=O", "growth inhibition": "0.55%"}
{"smiles": "NC(=S)N/N=C/c1ccc2c(c1)OCO2", "growth inhibition": "22.9%"}
{"smiles": "O=C1NC(=O)C(=Nc2cccc3c(=O)[nH][nH]c(=O)c23)C(c2nc3ccccc3s2)C1=O", "note": "(stereo not given)", "growth inhibition": "-3.05%"}
{"smiles": "COC(=O)/C(=C\\c1ccccc1[N+](=O)[O-])c1ccc2c(c1)OCO2", "growth inhibition": "9.6%"}
{"smiles": "CN=C(N)SCCCCCCSC(N)=NC", "growth inhibition": "-3.6%"}
{"smiles": "Cn1c(=S)[nH]c2cc(Cl)c(Cl)cc21", "growth inhibition": "-14.7%"}
{"smiles": "Cc1n(C)nn[n+]1C", "growth inhibition": "7.9%"}
{"smiles": "CCOC(=O)c1cc(CC)sc1N", "growth inhibition": "12.2%"}
{"smiles": "CNS(=O)(=O)c1ccc(N)cc1", "growth inhibition": "3.15%"}
{"smiles": "N#CCCOCCNCCSC(=O)c1ccccc1", "growth inhibition": "8.45%"}
{"smiles": "CCOC1(C)OC2OC(COC(C)=O)C(OC(C)=O)C(OC(N)=O)C2O1", "note": "(stereo not given)", "growth inhibition": "-1.15%"}
